Shown are actives, neighbours in structure and some others; about 6% of the full set was active somewhere.
D3 antag = qHTS of D3 Dopamine Receptor Antagonist: qHTS | D3R cells, DiscoveRx beta-arrestin luminescence, antagonist mode; hits give low values | hit rate 2.5% among 360,000 | D(3) dopamine receptor (Homo sapiens), P35462 | max response, negative = inhibition, %; in the data active = max response below about -50%
Target sequence (P35462 whole entry, looked up): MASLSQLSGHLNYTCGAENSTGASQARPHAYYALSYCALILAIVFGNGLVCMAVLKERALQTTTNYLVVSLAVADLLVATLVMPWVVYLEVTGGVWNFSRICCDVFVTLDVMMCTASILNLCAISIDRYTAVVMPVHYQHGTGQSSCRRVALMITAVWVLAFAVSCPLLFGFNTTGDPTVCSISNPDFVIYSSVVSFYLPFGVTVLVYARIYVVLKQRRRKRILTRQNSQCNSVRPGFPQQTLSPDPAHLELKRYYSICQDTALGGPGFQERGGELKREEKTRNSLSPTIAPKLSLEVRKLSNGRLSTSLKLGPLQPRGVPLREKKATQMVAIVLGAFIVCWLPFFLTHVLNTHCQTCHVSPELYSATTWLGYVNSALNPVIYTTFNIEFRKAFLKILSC
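Cells expressing the human receptor were seeded at 1500 cells/well, incubated overnight at 37 degrees C in 5% CO2, then exposed to library compounds with dopamine controls for 90 minutes at 37 degrees C before luminescent detection.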
D1 ag = Allosteric Agonists of the Human D1 Dopamine Receptor: qHTS. D(1A) dopamine receptor (Homo sapiens), P21728. HEK293 T-REx D1 cells, calcium flux, agonist mode. activation, % at 2 µM. hit rate 1% among 360,000. AID 504660, 2011; in the data active = activation above about 30%
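Agonism was scored from calcium flux recorded over 180 s (1 read/s) after pintool compound addition, following a 10-cycle baseline. Cells were inducible force-coupled HEK293 TREx D1, plated overnight at 30 C and loaded with no-wash calcium dye.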
D3 ag = qHTS of D3 Dopamine Receptor Agonist: qHTS. D3R DiscoveRx beta-arrestin cells, luminescence, 90 min. D(3) dopamine receptor (Homo sapiens), P35462. max activation, %. hit rate 0.58% among 410,000; in the data active = max activation above about 30%
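Agonist mode: compounds and dopamine controls were applied to plated cells for 90 min at 37 degrees C after an overnight attachment at 1500 cells/well. Luminescent read-out followed 30 - 60 minutes at room temperature with DiscoveRx detection reagent.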
D1 PAM = Potentiators of Human D1 Dopamine Receptor: qHTS. D(1A) dopamine receptor (Homo sapiens), P21728. HEK293 TREx D1 cells, calcium flux, dopamine EC20 potentiation. potentiation, % at 10 µM. hit rate 0.036% among 360,000. AID 504651, 2011; in the data active = potentiation above about 30%
D1 antagonist = Antagonist of Human D 1 Dopamine Receptor: qHTS; HEK293 TREx D1 cells, calcium flux, dopamine EC80; hits give low values; activity change, negative = inhibition, % at 10 µM; hit rate 3.2% among 360,000; AID 504652, 2011; in the data active = activity change below about -30%
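Using tetracycline-induced force-coupled D1 Hek293 cells and a calcium dye, signals were followed for 180 s after compound, then for 180 s after EC80 dopamine, to detect inhibitors.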
Numbers stand for hits.

`Cc1cccc(CN2CCN(Cc3ccc(Cl)cc3)CC2)c1` gave D3 antag -64, D1 ag inactive, D3 ag inactive, D1 PAM inactive and D1 antagonist inactive.
For O=C(Nc1cccc(Cl)c1)OC1CN2CCC1CC2 (stereo not drawn) the results were D3 antag inactive, D1 ag inactive, D3 ag inactive, D1 PAM inactive and D1 antagonist -38.
`N#CCN1CCN(c2ccc(C(F)(F)F)cc2)CC1` gave D3 antag inactive, D1 ag inactive, D3 ag inactive, D1 PAM inactive and D1 antagonist -50.
Screening CCOc1ccc(-n2c(O)c(N=Nc3c(C)n(C)n(-c4ccccc4)c3=O)c(=O)[nH]c2=O)cc1 returned D3 antag inactive, D1 ag inactive, D3 ag inactive, D1 PAM inactive and D1 antagonist inactive.
Screening COC(=O)[C@]12CCC(C)(C)C[C@H]1[C@H]1C(=O)C=C3[C@@]4(C)C=C(C#N)C(=O)C(C)(C)[C@@H]4CC[C@@]3(C)[C@]1(C)CC2 returned D3 ag inactive.
For CC(C)(C)n1nnnc1C(c1cc2ccccc2o1)N1CCC2(CC1)C(=O)NCN2c1ccccc1 (stereo not drawn) the results were D3 antag -98.9 and D3 ag inactive.
O=C(COC(=O)Cc1ccccc1)NNC(=O)c1ccc([N+](=O)[O-])cc1 was read as D3 antag inactive, D1 ag inactive, D3 ag inactive, D1 PAM inactive and D1 antagonist inactive.
For Cc1cc(C=C(C#N)C#N)ccc1N1CCCC1 the results were D3 antag inactive, D1 ag 50.9, D3 ag inactive, D1 PAM inactive and D1 antagonist inactive.
For O=C(N/N=C/c1c(O)n(CCc2ccccc2)c(=O)[nH]c1=O)c1ccncc1 the results were D3 antag inactive, D1 ag inactive, D3 ag inactive, D1 PAM inactive and D1 antagonist -37.
`C[C@]12CC[C@H]3[C@@H](CCC4=C(Cl)C(=O)CC[C@@]43C)[C@@H]1CC[C@@H]2O` gave D3 ag inactive.
For COc1ccc(OC)c([C@@H](O)[C@H](C)NC(C)(C)C)c1 the results were D3 antag inactive, D1 ag inactive, D3 ag inactive, D1 PAM inactive and D1 antagonist inactive.
For COC(=O)N(c1ccccc1)P1(=S)OCCO1 the results were D3 antag inactive, D1 ag inactive, D3 ag inactive, D1 PAM inactive and D1 antagonist inactive.
CNC(C)C(O)c1ccc(O)cc1 (stereo not drawn) was read as D3 ag inactive.
Screening S=C=S returned D3 ag inactive.
`[O]=[Cr](=[O])([OH])[O][Cr](=[O])(=[O])[OH]` gave D3 ag inactive.
For CCC1(C)OC(c2ccccc2)=C/C(=C/C=C2C(=O)NC(=O)NC2=O)O1 (stereo not drawn) the results were D3 antag inactive, D1 ag 108.1, D3 ag inactive, D1 PAM inactive and D1 antagonist inactive.
CC(=O)c1cn(Cc2ccccc2F)c2ccccc12 was read as D3 antag inactive, D1 ag inactive, D3 ag inactive, D1 PAM inactive and D1 antagonist -55.4.
For CCn1c(O)c(C=Nc2ccc(N3CCOCC3)cc2)c(=O)n(CC)c1=S the results were D3 antag inactive, D1 ag 98.9, D3 ag inactive, D1 PAM inactive and D1 antagonist inactive.
Screening O=C1Nc2ccc(Cl)cc2C(c2ccccc2)=NC1O (stereo not drawn) returned D3 ag inactive.
